According to PubChem BioAssay (NCATS):
Where “and” joins values, the source holds several entries; their conditions need not be identical. Equal values may be shown once. Results filed as inconclusive are left out. A number with no mark means an inactive call. Calls of active or inactive are those of the source. Calls follow the shape of the dose curve; as a rule, active = well fitted cell-killing curve with a large enough effect; inconclusive = small, poorly fitted or top-dose-only effect, or effect the other way; inactive = flat fitted curve, though single readings scatter. Where a SMILES comes first, the peptide text is derived from it. [ ]: non-standard residue; d: D form.

Each compound was assayed on PA-1 (assay: Primary qHTS to identify gynecologic anti-cancer compounds using libraries of approved drugs and bioactive compounds (AID 1345084; also: nearly all actives have a fitted effect of over 55% in size)). Settings: Gynecologic cancer cell panel viability, ATPlite luminescence, 48 h; series mostly up to 57.5 µM; activity change, negative = cytotoxicity: at the top concentration.
How it was run: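 Cell viability after 48 h drug treatment, ATPlite luminescence readout; five doses.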
% is scaled to controls: 0 for no effect and ±100 for the full control effect; potency is read from the fitted curve at half-maximal effect.

| Compound | activity change, negative = cytotoxicity | Potency |
| --- | --- | --- |
| CN1Cc2c(N)cccc2C(c2ccccc2)C1 (stereo not drawn) | 1.18% |  |
| C(#Cc1cccc(CN2CCOCC2)c1)CCN1CCCCC1 | 2.27% |  |
| C/C=C(\C)C(=O)O[C@H]1[C@H](O)[C@]2(COC(C)=O)[C@H](O)C[C@]3(C)C(=CCC4[C@@]5(C)CC[C@H](O[C@@H]6O[C@H](C(=O)O)[C@@H](O[C@@H]7O[C@H](CO)[C@@H](O)[C@H](O)[C@H]7O)[C@H](O)[C@H]6O[C@@H]6O[C@H](CO)[C@@H](O)[C@H](O)[C@H]6O)[C@](C)(CO)C5CC[C@]43C)[C@@H]2CC1(C)C (stereo partly drawn) | 25.1% [at 11.6 µM] |  |
| C[C@]12C=CC(=O)C=C1CC[C@@H]1[C@@H]2[C@@H](O)C[C@@]2(C)[C@H]1CC[C@]2(O)C(=O)COC(=O)CCC(=O)O | -4.15% |  |
| CC1=C2[C@@H]([C@H](C)CC[C@H]2/C=C(\C)C(=O)O)[C@H](O)C1 | 1.69% |  |
| CC(=O)c1c(C)cc(O[C@@H]2O[C@H](CO)[C@@H](O)[C@H](O)[C@H]2O)cc1O | -2.13% [at 38.5 µM] |  |
| OC[C@H]1O[C@@H](OCCc2ccc(O)cc2)[C@H](O)[C@@H](O)[C@@H]1O | -1.83% |  |
| C[C@@H]1C[C@H]2[C@@H]3CCC4=CC(=O)C=C[C@]4(C)[C@@]3(F)[C@@H](O)C[C@]2(C)[C@@]1(O)C(=O)COP(=O)(O)O | 5.34% |  |
| CC(=O)N1CCN(NC(=O)c2ccc(F)cc2)CC1 | -0.661% |  |
| NC(Cc1c[nH]c2ccccc12)C(=O)NC(CCC(=O)O)C(=O)O (stereo not drawn) | 0.897% |  |
| CC[C@H](/C=C/[C@@H](C)[C@H]1CC[C@H]2[C@@H]3CC=C4C[C@@H](O)CC[C@]4(C)[C@H]3CC[C@]12C)C(C)C | 2.16% [at 6.55 µM] |  |
| CCOc1ccc(C(Nc2ccccn2)c2ccc3ccc(C)nc3c2O)cc1C (stereo not drawn) | -5.34% |  |
| COc1cc(C2Oc3c(OC)cc(/C=C/C(=O)OC[C@H]4O[C@@H](OC(C)(C)C(=O)O)[C@H](O)[C@@H](O)[C@@H]4O)cc3C2CO)ccc1O (stereo partly drawn) | 5.01% [at 25.3 µM] |  |
| COC1=CC(=O)C[C@@H](C)[C@]12Oc1cc(OC)cc(OC)c1C2=O | -2.7% [at 38.5 µM] |  |
| COc1c(C)c(OCC=C(C)C)cc2c1C(=O)NC2=O | 9.51% |  |
| C[C@]12CCC(=O)C=C1[C@@H](O)C[C@@H]1[C@@H]2[C@@H](O)C[C@@]2(C)[C@H]1CC[C@]2(O)C(=O)CO | 6.63% |  |
| Cn1c(=O)cc(N2CCCC(N)C2)n(Cc2ccccc2C#N)c1=O (stereo not drawn) | 8.36% |  |
| CC(=O)O[C@H]1C[C@@H]2[C@]3(CC[C@]4(C)[C@@H](C5(C)CCC(C(C)(C)O)O5)[C@@H](O)C[C@@]24C)C[C@@]32CC[C@H](O[C@@H]3OC[C@@H](O)[C@H](O)[C@H]3O)C(C)(C)[C@H]12 (stereo partly drawn) | -7.13% [at 25.3 µM] |  |
| COc1cc(C[C@H]2COC(=O)[C@@H]2Cc2ccc(O)c(OC)c2)ccc1O | 4.36% [at 38.5 µM] |  |

| Compound | activity change, negative = cytotoxicity | Potency |
| --- | --- | --- |
| CCC(=O)NS(=O)(=O)c1ccc(-c2c(-c3ccccc3)noc2C)cc1 | 11.5% |  |
| C=CC(C)(O)CO[C@@H]1O[C@H](CO)[C@@H](O)[C@H](O)[C@H]1O (stereo partly drawn) | 9.66% |  |
| Clc1ccc(CN[C@H]2CCN(c3ncc(Br)cn3)C2)c(Cl)c1 | 0.469% |  |
| CC(C)C(=O)c1cn(CC(=O)COc2ccc(Oc3ccccc3)cc2)c2ccc(C(=O)O)cc12 | -6.8% |  |
| CC(C)C1=CC2=CCC3[C@](C)(CCC[C@@]3(C)C(=O)O)C2CC1O (stereo partly drawn) | 15.3% [at 38.5 µM] |  |
| CC[C@H]1OC(=O)C[C@@H](O)[C@H](C)[C@@H](O[C@@H]2O[C@H](C)[C@@H](O)[C@H](N(C)C)[C@H]2O)[C@@H](CCN2C[C@H](C)C[C@H](C)C2)C[C@@H](C)C(=O)/C=C/C(C)=C/[C@@H]1CO[C@@H]1O[C@H](C)[C@@H](O)[C@@H](OC)[C@H]1OC | -1.3% |  |
| CC(C)NC[C@H](O)COc1ccc(CCOCC2CC2)cc1 | -0.179% |  |
| CC(=O)OC(C)OC(=O)C(C)c1ccc(-c2ccccc2)c(F)c1 (stereo not drawn) | 12.3% |  |
| C=C1C(=O)O[C@H]2[C@H]1[C@@H](OC(=O)C(C)CO)C[C@@]1(C)[C@H](O)CCC(=O)[C@H]21 (stereo partly drawn) | 2.01% [at 38.5 µM] |  |
| CCC(C)(O)C(O)C(=O)OCc1ccc(O[C@@H]2O[C@H](CO)[C@@H](O)[C@H](O)[C@H]2O)c(OC)c1 (stereo partly drawn) | 6% [at 25.3 µM] |  |
| NS(=O)(=O)OC[C@@H]1C[C@@H](n2ccc3c(N[C@H]4CCc5ccccc54)ncnc32)C[C@@H]1O |  | 708 nM (active) and 1 µM (active) |
| COc1ccc(C[C@H](N)C(=O)N[C@H]2[C@@H](O)[C@H](n3cnc4c(N(C)C)ncnc43)O[C@@H]2CO)cc1 |  | 708 nM (active) |
| C[C@H](NCc1ccc(OCc2ccccc2F)cc1)C(N)=O | -0.0296% |  |
| CC(=O)N[C@H](Cc1ccc(O)cc1)C(=O)N[C@H](CCCN=C(N)N)C(=O)N[C@H](Cc1ccccc1)C(N)=O (Ac-[dY]-[dR]-[dF]-NH2) | 11.9% |  |
| Nc1ncnc2c1ncn2[C@H]1CCCO1 | -1.23% |  |
| CCC(=O)O[C@]1(C(=O)CCl)[C@@H](C)C[C@H]2[C@@H]3C[C@H](F)C4=CC(=O)C=C[C@]4(C)[C@@]3(F)[C@@H](O)C[C@@]21C | 5.68% |  |
| CCOc1ccc(-c2ccc(Cn3c(CC(C)(C)C(=O)O)c(SC(C)(C)C)c4cc(OCc5ccc(C)cn5)ccc43)cc2)cn1 |  | inactive |
| CC1OC(OC2C(CO)OC(OCC3OC(OC(=O)C45CCC(C)(C)CC4C4=CCC6C7(C)CCC(OC8OC(C(=O)O)C(O)C(OC9OC(CO)C(O)C(O)C9O)C8O)C(C)(C)C7CCC6(C)C4(C)CC5)C(O)C(O)C3O)C(O)C2O)C(O)C(O)C1O (stereo not drawn) | 14.3% [at 6.55 µM] |  |
| CC1CCC2(C)C(CC(O)C(O)C23CO3)C1(C)CCC1=CC(=O)OC1O (stereo not drawn) | -24% [at 38.5 µM] |  |
